Bioassay records from PubChem BioAssay.
In the library only some 2.8% were active in any assay of this set; here they are far more common.
Shn3 3UTR inh: reduction of Shn3 3'UTR firefly luciferase signal, primary screen, Schnurri-3 inhibitor project, cell-based, Clone20 osteoblasts, set 2. Clone20 osteoblast Shn3 3'UTR firefly luciferase, 24 h. 360,000 tested, 0.52% active. inhibition, % at 12.5 µM;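 active means mean inhibition of at least 75% with every replicate also reaching 75%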;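 further: 0% = median of neutral control wells and 100% = pilot-screen positive control compound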
MITF TRPM1 inh: inhibitors of MITF-dependent TRPM1 promoter reporter, primary screen, cell-based, SK-MEL-5, single point, luciferase. SK-MEL-5 TRPM1 promoter luciferase, 24 h. inhibition, % at 12.5 µM. 330,000 tested, 0.83% active;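 active means mean inhibition across replicates of 60% or more, whatever share of single replicates reaches that level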
Peg3 promoter: Peg3 promoter-driven luciferase inhibitors, primary screen, cell-based, HeLa, luciferase luminescence | HeLa PEG-Prom luciferase reporter, overnight | inhibition, % at 20 µM | 360,000 tested, 1.7% active;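 active means inhibition of at least 50% at 20 µM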
CF NFkB block: inhibitors of PAF-induced NF-kB signaling, primary screen, cell-based, GFP fluorescence, uHTS; 360,000 tested, 0.86% active; inhibition, % at 5 µM; KKLEB NF-kB-GFP reporter, GFP fluorescence overnight;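 active means at least 50% inhibition at 5 µM, scaled per plate between neutral and stimulator controls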;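 further: PAF is a Pseudomonas aeruginosa culture filtrate used as stimulus; plate controls were PAF-stimulated DMSO wells for no effect and unstimulated DMSO wells for full effect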
HIF-2a block: HIF-2a reporter inhibitors, primary screen, luminescence, 786-0 RCC cells; inhibition, % at 18.8 µM; 360,000 tested, 0.72% active; AID 624352, 2012; 786-0 RCC cells HIF-2a reporter, luciferase luminescence, overnight;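 active means inhibition of the luminescence signal of 40% or more relative to plate controls, in a single-dose primary screen at 18.75 µM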
KKLEB tox: cytotoxicity in KKLEB CF airway cells, primary screen, cytotoxicity control for CF NF-kB inhibitor project, cell-based, uHTS, fluorescence assay plates | KKLEB CF airway cells viability, ATPlite luminescence, overnight; hits give low values; cells stimulated with P. aeruginosa culture filtrate | activity change (cytotoxicity), % at 5 µM | 360,000 tested, 0.36% active | AID 602141, 2011;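 active means corrected activity change at or below -50% at 5 µM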
* = called active by the depositor; · = not tested or not shown.

SMILES	Shn3 3UTR inh	MITF TRPM1 inh	Peg3 promoter	CF NFkB block	HIF-2a block	KKLEB tox
COc1cccc(Nc2nc(NCC3CCCO3)c3ccccc3n2)c1 (stereo not given)	88*	32	24	-12	-2	-17
CCOc1cc(N2CCOCC2)c(OCC)cc1NC(=O)CN1C(=O)NC(C)(c2ccc(OC)cc2)C1=O (stereo not given)	-14	7	-10	-22	-6	6
Cc1ccccc1Cn1ccc(NC(=O)c2cnn3c(C(F)(F)F)cc(-c4ccco4)nc23)n1	19	2	51*	28	0	0
COCC(=O)N1CCCC(C(=O)c2ccc(-c3ccccc3)c(F)c2)C1 (stereo not given)	6	-25	-55	11	-52	3
CCCc1cc(=O)oc2cc(C)cc(OCC(=O)Nc3cccnc3)c12	-12	3	87*	-18	12	-3
O[C@@H]1CN(Cc2ccc(-n3cccn3)cc2)CC[C@H]1N1CCN(c2ccccc2F)CC1	85	19	0	4	20	0
O=C(/C=C/c1ccc([N+](=O)[O-])s1)N1CCCCC1	-6	89*	2	-19	11	0
Cc1cc(NC(=O)CSC2=NS(=O)(=O)c3ccccc3N2)no1	-2	-9	-14	-11	9	2
CC(C)C(NS(=O)(=O)c1cccc(C(F)(F)F)c1)C(=O)O (stereo not given)	-11	2	4	-11	-1	-3
Cc1cccc(C)c1NC(=O)Cn1nc(-c2ccc(Cl)s2)ccc1=O	-5	6	-23	14	7	-6
CC(C(=O)NCCSCc1cccc(Cl)c1)N(c1ccccc1)S(C)(=O)=O (stereo not given)	-2	-4	17	1	13	-4
CC1=NNC(=O)/C1=C\c1cn(-c2ccccc2)nc1-c1ccccc1	97*	95*	104*	94*	95*	-42
CC(=O)OCC1OC(n2cc(F)c(=O)[nH]c2=O)C(OC(C)=O)C1OC(C)=O (stereo not given)	29	-9	-13	-1	5	6
Cc1ccc(/C=N/NC(=O)c2cccc(S(=O)(=O)N3CCOCC3)c2)o1	4	-4	110*	6	5	-2
C/C(=C\c1ccc(C(=O)O)cc1)c1ccc2c(c1)C(C)(C)CCC2(C)C	13	-2	1	91*	31	-9
CS(=O)(=O)n1nc(OC(=O)c2cc(Br)ccc2Cl)cc1N	11	0	17	5	22	1
C[C@H]1[C@H](C)CC[C@]2(C(=O)O)CC[C@]3(C)C(=CC[C@@H]4[C@@]5(C)CC[C@H](O)C(C)(C)[C@@H]5CC[C@]43C)[C@H]12	-6	4	53*	7	5	-3
O=c1[nH]c2ccccc2c(O)c1O	14	12	-1	-13	15	11
Cc1ccc(S(=O)(=O)N2[C@H](c3cccc(Cl)c3)CC(=O)[C@@H]3CN(S(=O)(=O)c4ccccc4C)[C@H](c4ccc(Cl)cc4)C[C@@H]32)cc1	89*	·	12	47	-29	-12
c1ccc(-c2cc3n(c2)CCc2ccccc2-3)cc1	-24	0	-132	57*	-30	-11
O=C(Nc1cccc(F)c1)c1cc(S(=O)(=O)NCCC2=CCCCC2)ccc1F	89*	18	15	-9	16	-3
COCCNC(=O)C1(C)CCCN(Cc2ccc(-n3ccnc3)cc2)C1 (stereo not given)	7	·	-5	-18	-4	9
CCC(=O)c1ccc2c(c1)OCCO2	-14	0	-1	25	-18	1
Cc1ccc(S(=O)(=O)N2CCC(C(=O)N/N=C/c3cccnc3)CC2)cc1	10	8	52*	12	18	-16
C=CCn1c(=O)c2ccccc2n2c(SC(C)C(N)=O)nnc12 (stereo not given)	-1	-19	-4	6	15	4
